The values below come from PubChem BioAssay AID1259412 (Laboratorio de Genomica e Expressao (LGE), UNICAMP, 2018).

The source made the active and inactive calls. The rule behind the calls is not given here.

A short description of assay [1]: alternative oxidase inhibition and growth effect – profiling panel (AID 1259412).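 For growth (% of control): growth monitored over 72 h.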 As to conditions: AOX-dependent respiration, at 500 µM; for growth (% of control): O2 uptake, measured here: growth; for O2 uptake (% of control): measured here: O2 uptake, control condition (no AOX).
Assay [2] deals with alternative oxidase (AOX). The description is as above. Conditions: AOX-dependent respiration, at 500 µM, stronger effect = lower value.
[3] abbreviates: AOX-dependent treatment condition, stronger effect = lower value.

Consider `CCN(CC)CCNC(=O)c1ccccc1`, for which the growth (% of control) is 92.5% in assay [1] (setting [3]) and 87.9% in assay [1] (control condition). In addition, the O2 uptake (% of control) in assay [1] (stronger effect = lower value) was 95.7%; in assay [2], 78.4% (active).
In the same order, the values of `O=C(Nc1ccc(N2CCOCC2)cc1)c1cccc(Cl)c1` are 89.6%, 92.8%, 90.9% and 81.3% (active).
In the same order, the values of `O=C(Nc1cccc(NC(=O)c2cccc(I)c2)c1)c1cccc(I)c1` are 107%, 116%, 106% and 89% (active).
Take `O=C(Nc1cccc(C(F)(F)F)c1)c1ccccc1I`: the growth (% of control) in assay [1] (setting [3]) came to 14.6%; in assay [1] (control condition), 92%. In addition, the O2 uptake (% of control) in assay [1] (stronger effect = lower value) is 79.2%; in assay [2], 14.3% (active).
The matching figures for `NC(=O)c1ccccc1NC(=O)c1cccc(Cl)c1`: 65.4%, 68.9%, 85.8% and 41.6% (active).
The matching figures for `O=C(Nc1cccc(Br)c1)c1cccc(Br)c1`: 82.5%, 91.3%, 81% and 16.5% (active).
The matching figures for `COc1cc(NC(=O)c2cccc(Cl)c2)cc(OC)c1OC`: 82.2%, 78%, 97.8% and 81.5% (active).
With `O=C(Nc1ccccc1)c1cccc(Cl)c1`, the growth (% of control) was 92.3% in assay [1] (setting [3]) and 91.8% in assay [1] (control condition). Also, the O2 uptake (% of control) in assay [1] (stronger effect = lower value) was 94.9%; in assay [2], 22% (active).
As for `O=C(Nc1ccccc1)c1ccccc1`, the growth (% of control) in assay [1] (setting [3]) amounted to 69.8%; in assay [1] (control condition), 94.3%. The O2 uptake (% of control) is 99.9% in assay [1] (stronger effect = lower value) and 67.2% (active) in assay [2].
Turning to `NC(=O)c1ccccc1NC(=O)c1cccc(I)c1`, the figures for the growth (% of control) in assay [1] (setting [3]) and in assay [1] (control condition) were 91.2% and 98.8%, respectively. Also, the O2 uptake (% of control) in assay [1] (stronger effect = lower value) is 87.5%; in assay [2], 35.5% (active).
For `O=C(Nc1cccc(NC(=O)c2cccc(F)c2)c1)c1cccc(F)c1`, the growth (% of control) turned out to be 113% in assay [1] (setting [3]) and 133% in assay [1] (control condition). In addition, the O2 uptake (% of control) was 97% in assay [1] (stronger effect = lower value) and 51.3% (active) in assay [2].
The matching figures for `O=C(Nc1ccc(N2CCOCC2)cc1)c1ccccc1I`: 86.7%, 96.2%, 86.1% and 59.6% (active).
Turning to `Nc1cccc(S(=O)(=O)c2cccc(NC(=O)c3ccccc3)c2)c1`, the results for the growth (% of control) in assay [1] (setting [3]) and in assay [1] (control condition) were 93.3% and 84.2%, respectively. The O2 uptake (% of control) in assay [1] (stronger effect = lower value) was 112%; in assay [2], 98.2% (inactive).
In the case of `Cc1cccc(C(=O)Nc2cccc(C(F)(F)F)c2)c1`, the growth (% of control) in assay [1] (setting [3]) came to 54.5%; in assay [1] (control condition), 88.4%. Further, the O2 uptake (% of control) in assay [1] (stronger effect = lower value) is 101%; in assay [2], 15.2% (active).
In the same order, the values of `O=C(Nc1cccc(F)c1)c1cccc(F)c1` are 23%, 78.7%, 103% and 52.3% (active).
In the same order, the values of `N#Cc1cccc(C(=O)Nc2cccc([N+](=O)[O-])c2)c1` are 91.7%, 101%, 110% and 98.7%.
As to `O=C(Nc1cccc(F)c1)c1cccc(Br)c1`, the growth (% of control) in assay [1] (setting [3]) came to 23.1%; in assay [1] (control condition), 88%. Besides, the O2 uptake (% of control) is 73.7% in assay [1] (stronger effect = lower value) and 28.7% (active) in assay [2].
The matching figures for `NC(=O)c1ccccc1NC(=O)c1cccc(Br)c1`: 97.2%, 80.6%, 80.8% and 36.9% (active).
As for `COc1cccc(C(=O)Nc2cccc(Br)c2)c1`, the results for the growth (% of control) in assay [1] (setting [3]) and in assay [1] (control condition) were 51.9% and 92%, respectively. Besides, the O2 uptake (% of control) in assay [1] (stronger effect = lower value) was 85.8%; in assay [2], 27.5% (active).
Turning to `O=C(Nc1ccccc1)c1cccc(F)c1`, the growth (% of control) in assay [1] (setting [3]) came out at 73.9%; in assay [1] (control condition) it was 101%. Further, the values for the O2 uptake (% of control) in assay [1] (stronger effect = lower value) and in assay [2] were 103% and 61.8% (active), respectively.
For the molecule `COc1cccc(C(=O)Nc2cccc([N+](=O)[O-])c2)c1`, the growth (% of control) in assay [1] (setting [3]) turned out to be 63.7%; in assay [1] (control condition), 109%. In addition, the results for the O2 uptake (% of control) in assay [1] (stronger effect = lower value) and in assay [2] were 91.5% and 31.9% (active), respectively.
The matching figures for `O=C(Nc1cccc(OCc2ccccc2)c1)c1cccc(F)c1`: 86%, 81.9%, 97.4% and 41.2% (active).
In the same order, the values of `O=C(NCc1ccc2c(c1)OCO2)c1cccc(Br)c1` are 88%, 82.8%, 94.7% and 24.4% (active).
The matching figures for `COc1cc(NC(=O)c2ccccc2)cc(OC)c1OC`: 84.6%, 76%, 95.8% and 61.1% (active).
Take `Cc1cccc(C(=O)Nc2cccc(Cl)c2)c1`: the growth (% of control) in assay [1] (setting [3]) was 14.9%; in assay [1] (control condition), 65.6%. Moreover, the O2 uptake (% of control) is 87.4% in assay [1] (stronger effect = lower value) and 20.9% (active) in assay [2].
The matching figures for `O=C(Nc1cccc(Br)c1)c1ccccc1I`: 57.8%, 98.8%, 81% and 10.4% (active).
Take `COc1cccc(C(=O)Nc2cc(OC)c(OC)c(OC)c2)c1`: the growth (% of control) in assay [1] (setting [3]) worked out at 104%; in assay [1] (control condition), 89%. In addition, the O2 uptake (% of control) in assay [1] (stronger effect = lower value) is 101%; in assay [2] it was 77.6% (inactive).
In the same order, the values of `O=C(Nc1cccc(OCc2ccccc2)c1)c1cccc(Cl)c1` are 95.6%, 92.6%, 110% and 76.1% (active).
The matching figures for `O=C(Nc1cccc(NC(=O)c2ccccc2)c1)c1ccccc1`: 106%, 103%, 92.6% and 44% (active).
The matching figures for `O=C(NCc1ccc2c(c1)OCO2)c1cccc(F)c1`: 39.8%, 48.8%, 89.6% and 36.9% (active).
For `N#Cc1cccc(C(=O)Nc2ccc(N3CCOCC3)cc2)c1`, the results for the growth (% of control) in assay [1] (setting [3]) and in assay [1] (control condition) were 96.5% and 92.2%, respectively. Further, the O2 uptake (% of control) was 105% in assay [1] (stronger effect = lower value) and 90.5% (inactive) in assay [2].
In the same order, the values of `COc1cccc(C(=O)Nc2ccccc2)c1` are 43.8%, 60.4%, 95.1% and 57.1% (active).
In the same order, the values of `COc1cc(NC(=O)c2cccc(F)c2)cc(OC)c1OC` are 92.8%, 80.8%, 93.1% and 98.7% (inactive).
In the case of `Cc1cccc(C(=O)Nc2cccc(NC(=O)c3cccc(C)c3)c2)c1`, the growth (% of control) in assay [1] (setting [3]) amounted to 70.5%; in assay [1] (control condition) it was 118%. The O2 uptake (% of control) in assay [1] (stronger effect = lower value) was 102%; in assay [2], 51.6% (active).
In the same order, the values of `O=C(Nc1cccc(I)c1)c1ccccc1` are 95%, 91%, 78.6% and 17.3% (active).
With `NC(=O)c1ccccc1NC(=O)c1cccc(F)c1`, the growth (% of control) in assay [1] (setting [3]) came out at 88.1%; in assay [1] (control condition), 94.5%. Besides, the O2 uptake (% of control) in assay [1] (stronger effect = lower value) is 85.1%; in assay [2] it was 81% (inactive).
As to `COc1cc(NC(=O)c2cccc(Br)c2)cc(OC)c1OC`, the growth (% of control) in assay [1] (setting [3]) was determined as 90.6%; in assay [1] (control condition) it was 84.3%. For the same molecule, the O2 uptake (% of control) in assay [1] (stronger effect = lower value) is 90%; in assay [2], 63.6% (active).
With `NC(=O)c1ccccc1NC(=O)c1ccccc1I`, the growth (% of control) in assay [1] (setting [3]) is 93.3%; in assay [1] (control condition), 82.7%. Also, the O2 uptake (% of control) was 112% in assay [1] (stronger effect = lower value) and 84.5% (inactive) in assay [2].
The matching figures for `O=C(Nc1cccc(C(F)(F)F)c1)c1cccc(Cl)c1`: 37.9%, 93.2%, 93.2% and 15.8% (active).
